# Several values for one entry are separate records, joined by “and”; a condition that tells them apart may be missing. Equal values may be shown once. A number with no mark means an inactive call. Inconclusive results are not listed. Where a call stands in place of a potency, no number is given. Activity calls are given as the source filed them. Unless noted, calls come from the whole dose curve; as a rule, active = well fitted curve in the direction sought with a large enough effect; inconclusive = small, poorly fitted or top-dose-only effect, or another doubt; inactive = no such curve, though single readings can be large; an effect the other way counts as inactive or inconclusive.
# Tests used:
# [1] = qHTS Assay for Identification of Small Molecule Agonists for Hypoxia Response Element Signaling Pathway (AID 914; active = well fitted activation curve with a large enough effect in the signal ratio, with a control signal flat, not every such curve was filed as active; the % refers to the signal ratio; note: potency is the fitted concentration of half-maximal effect); details: ME-180 HRE-bla reporter, beta-lactamase ratio, CoCl2, 17 h; activation: hits give high values
# Outline: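 HRE-bla ME-180 cells, overnight plating in Opti-MEM with 0.5% dialyzed FBS; cpd titration + EC50 CoCl2, 17 h, 37 degrees Celsius; CCF4 2.5 h RT; 460/530 nm ratio; AC50.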
# [2] = Confirmation and Secondary Assay for Modulators of Hemoglobin Beta Chain Splicing at IVS2 654 locus (AID 910);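 note: HeLa cells stably carrying EGFP split by mutant beta-globin IVS2-654 intron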
# Outline: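 HeLa cells stably expressing EGFP interrupted by β-globin IVS2-654 intron, seeded overnight in Opti-MEM/2% FCS, then treated 2 days at 37 °C. Restored splicing read as total peak GFP intensity per well by laser scanning cytometry (488 nm excitation, 500–520 nm emission); 500 nM antisense PNA as control.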
# [3] = Confirmation and Secondary Assay for Modulators of Hemoglobin Beta Chain Splicing at IVS2 705 locus (AID 930);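 note: HeLa cells stably expressing the EGFP-705 splicing reporter; GFP fluorescence per well restored by corrected splicing of the IVS2-705 intron in EGFP; series mostly up to about 46 µM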
# Outline: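 Read-out: total peak GFP fluorescence per well (488 nm excitation, 500-520 nm emission) by laser-scanning cytometry. Cells: HeLa EGFP-705 splicing reporter, 2 days compound exposure in Optimem/2% FCS.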
# [4] = target: Cytochrome P450 3A4 (Homo sapiens) (UniProt P08684); assay: qHTS Assay for Activators of Cytochrome P450 3A4 (AID 885); note: nearly all actives have a fitted effect of over 65% in size
# Outline: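 Using 20nM recombinant human CYP3A4 in potassium phosphate (200mM), substrate Luciferin-PPXE at 25uM, luminescent luciferin detection followed a 60-min RT NADPH reaction; data scaled to 57 uM ketoconazole.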
# [5] = target: Cytochrome P450 3A4 (Homo sapiens) (UniProt P08684); assay: qHTS Assay for Inhibitors and Substrates of Cytochrome P450 3A4 (AID 884); note: nearly all actives have a fitted effect of over 50% in size; note: potency is the fitted concentration of half-maximal effect
# Outline: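 Luminescent readout of luciferin produced by CYP3A4 (20 nM) dealkylation of Luciferin-PPXE, 25 uM (its KM). NADPH-driven reaction ran 60 min at RT after 10 min compound preincubation; data scaled to 57 uM ketoconazole as 100% inhibition.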
# [6] = target: Cytochrome P450 2D6 (Homo sapiens) (UniProt P10635); assay: qHTS Assay for Inhibitors and Substrates of Cytochrome P450 2D6 (AID 891); note: nearly all actives have a fitted effect of over 60% in size; note: potency is the fitted concentration of half-maximal effect
# Outline: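 Luminescent read-out of luciferin formed by 5 nM human CYP2D6 demethylating 30 uM Luciferin-ME EGE (Km level) over 60 min at room temperature after NADPH regeneration addition. Data normalized to full inhibition by 1.43 uM quinidine.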
# [7] = target: Cytochrome P450 2C19 (Homo sapiens) (UniProt P33261); assay: qHTS Assay for Inhibitors and Substrates of Cytochrome P450 2C19 (AID 899); note: nearly all actives have a fitted effect of over 60% in size; note: potency is the fitted concentration of half-maximal effect
# Outline: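 Signal comes from luciferase acting on luciferin released by CYP2C19-mediated hydroxylation of Luciferin-H EGE, 10uM (KM). Assay mix: 5nM enzyme, 50mM KPO4; 60 min at 37C with NADPH regeneration. Data normalized against 57uM ketoconazole.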
# [8] = target: alpha-glucosidase (Oryza sativa, rice) (UniProt Q653V4); assay: Counterscreen for Glucocerebrosidase Inhibitors: qHTS Assay for Rice alpha-Glucosidase at pH 5.0 (AID 997)
# Outline: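 Endpoint fluorogenic assay at pH 5.0: compounds (0.7 nM to 77 uM) titrated against 4 nM rice enzyme and 400 uM 4-MU-alpha-glucoside for 20 min at room temperature; NaOH/glycine stop, read ex 365/em 440 nm, Hill-fitted AC50.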
# [9] = target: Muscarinic acetylcholine receptor M1 (Rattus norvegicus) (UniProt P08482); assay: qHTS Assay for Antagonists of Acetylcholine Muscarinic M1 Receptor: Measurement of IP-One Response (AID 944); note: nearly all actives have a fitted effect of over 75% in size
# Outline: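 Antagonism was measured as loss of carbachol-driven (EC80) IP1 accumulation in CHO cells carrying rat M1, using a homogeneous IP-One TR-FRET kit read at 620 and 665 nm.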
# [10] = target: Alpha-galactosidase A (Homo sapiens) (UniProt P06280); assay: Counterscreen for Glucocerebrosidase Inhibitors: qHTS Assay for Human alpha-Galactosidase at pH 4.5 (AID 992)
# Outline: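 Each compound is preincubated briefly with 2 nM enzyme before substrate addition (80 uM); plates then sit 20 min at ambient temperature, are quenched with 1M NaOH/1M glycine, and read fluorometrically.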
# [11] = qHTS Assay for Identification of Small Molecule Antagonists for NFkB Signaling Pathway (AID 895; active = well fitted inhibition curve with a large enough effect in the signal ratio, with a control signal flat, not every such curve was filed as active; the % refers to the signal ratio; note: potency is the fitted concentration of half-maximal effect)
# Outline: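 ME-180 NFkB-bla cells (beta-lactamase under NFkB response element), plated overnight, treated with compound then 10 pM TNF alpha (about EC50) for 5 hrs at 37 C. LiveBLAzer FRET read at 460/530 nm emission, 405 nm excitation.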
# [12] = target: Muscarinic acetylcholine receptor M1 (Rattus norvegicus) (UniProt P08482); assay: qHTS Assay for Antagonists of Acetylcholine Muscarinic M1 Receptor: Kinetic Measurement of Intracellular Calcium Response (AID 943);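 note: Fluo-4 calcium signal as peak divided by basal fluorescence over 4 min; series mostly up to about 35 µM; nearly all actives have a fitted effect of over 75% in size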
# Outline: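 Quantitative HTS in CHO-M1 (rat receptor) cells: 10 min compound exposure ahead of 100 nM carbachol, Fluo-4 fluorescence followed 4 min, value expressed as peak-to-basal ratio.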
# [13] = target: Cytochrome P450 2C9 (Homo sapiens) (UniProt P11712); assay: qHTS Assay for Inhibitors and Substrates of Cytochrome P450 2C9 (AID 883); note: nearly all actives have a fitted effect of over 60% in size; note: potency is the fitted concentration of half-maximal effect
# Outline: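 Signal: luciferase luminescence reporting luciferin produced by CYP2C9. Conditions: 10nM enzyme, Luciferin-H 100uM at KM, 25mM KPO4, 37C, 60 min NADPH-driven reaction. Reference: 57uM sulphaphenazole as 100% inhibition.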
# [14] = target: Pyruvate kinase PKM (Homo sapiens) (UniProt P14618); assay: qHTS Assay for Inhibitors of Human Muscle Pyruvate Kinase (AID 958)
# Outline: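 Human PKM2 activity is measured as ATP generation, detected by luciferase-coupled luminescence. The enzyme (0.1 nM) acts on 0.5 mM PEP and 0.1 mM ADP for 1 h at ambient temperature; data are normalized to uninhibited and full-inhibition wells.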
# [15] = target: Pyruvate kinase (Leishmania mexicana) (UniProt Q27686); assay: qHTS Validation Assay for Activators of Leishmania Mexicana Pyruvate Kinase (AID 959); details: purified L. mexicana pyruvate kinase, enzyme activity
# Outline: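 Luminescent ATP detection (PKLight) after a 1 h room-temperature reaction of 0.2 nM LmPYK E451W mutant with 0.5 mM PEP and 0.1 mM ADP at pH 7.2. Activity is normalized to DMSO-only control wells.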
# Chain of Cytochrome P450 3A4 (Homo sapiens) (P08684 whole entry, looked up): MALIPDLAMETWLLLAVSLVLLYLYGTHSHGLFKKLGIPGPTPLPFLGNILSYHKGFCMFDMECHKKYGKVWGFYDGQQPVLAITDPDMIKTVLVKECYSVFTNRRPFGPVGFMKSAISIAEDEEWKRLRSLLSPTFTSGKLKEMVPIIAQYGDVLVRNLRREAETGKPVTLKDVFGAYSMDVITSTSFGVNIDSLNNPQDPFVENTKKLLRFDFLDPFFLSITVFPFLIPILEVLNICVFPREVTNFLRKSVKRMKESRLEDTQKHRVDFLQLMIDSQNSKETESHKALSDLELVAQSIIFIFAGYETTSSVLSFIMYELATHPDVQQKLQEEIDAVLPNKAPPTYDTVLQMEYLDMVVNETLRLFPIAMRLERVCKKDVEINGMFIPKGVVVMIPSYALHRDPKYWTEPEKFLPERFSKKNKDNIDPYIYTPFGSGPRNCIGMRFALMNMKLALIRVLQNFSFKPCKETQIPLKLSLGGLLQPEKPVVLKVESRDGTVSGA
# Chain of Cytochrome P450 2D6 (Homo sapiens) (P10635 whole entry, looked up): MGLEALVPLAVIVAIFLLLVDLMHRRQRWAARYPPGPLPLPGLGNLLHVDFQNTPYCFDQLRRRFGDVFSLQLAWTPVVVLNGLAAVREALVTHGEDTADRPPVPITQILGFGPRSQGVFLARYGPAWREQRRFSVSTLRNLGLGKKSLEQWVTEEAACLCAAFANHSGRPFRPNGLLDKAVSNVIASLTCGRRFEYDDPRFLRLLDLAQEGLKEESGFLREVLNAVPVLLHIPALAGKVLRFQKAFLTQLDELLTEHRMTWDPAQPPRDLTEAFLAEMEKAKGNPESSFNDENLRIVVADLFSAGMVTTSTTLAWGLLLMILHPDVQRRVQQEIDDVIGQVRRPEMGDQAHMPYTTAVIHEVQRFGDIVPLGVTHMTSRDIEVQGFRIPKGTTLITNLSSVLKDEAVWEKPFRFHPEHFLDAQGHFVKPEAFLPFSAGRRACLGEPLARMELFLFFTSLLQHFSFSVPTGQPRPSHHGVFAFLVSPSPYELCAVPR
# Chain of Muscarinic acetylcholine receptor M1 (Rattus norvegicus) (P08482 whole entry, looked up): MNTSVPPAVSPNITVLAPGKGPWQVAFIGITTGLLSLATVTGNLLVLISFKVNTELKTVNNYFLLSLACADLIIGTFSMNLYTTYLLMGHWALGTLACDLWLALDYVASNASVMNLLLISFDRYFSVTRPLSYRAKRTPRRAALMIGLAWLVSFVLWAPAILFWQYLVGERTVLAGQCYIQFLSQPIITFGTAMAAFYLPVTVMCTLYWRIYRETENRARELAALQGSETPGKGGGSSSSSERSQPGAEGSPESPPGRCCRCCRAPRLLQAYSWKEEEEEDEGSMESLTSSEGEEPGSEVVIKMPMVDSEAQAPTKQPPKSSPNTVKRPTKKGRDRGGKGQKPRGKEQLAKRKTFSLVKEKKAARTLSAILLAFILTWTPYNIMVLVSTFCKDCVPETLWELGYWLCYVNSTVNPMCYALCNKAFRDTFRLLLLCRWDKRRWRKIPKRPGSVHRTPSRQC
# Chain of Cytochrome P450 2C19 (Homo sapiens) (P33261 whole entry, looked up): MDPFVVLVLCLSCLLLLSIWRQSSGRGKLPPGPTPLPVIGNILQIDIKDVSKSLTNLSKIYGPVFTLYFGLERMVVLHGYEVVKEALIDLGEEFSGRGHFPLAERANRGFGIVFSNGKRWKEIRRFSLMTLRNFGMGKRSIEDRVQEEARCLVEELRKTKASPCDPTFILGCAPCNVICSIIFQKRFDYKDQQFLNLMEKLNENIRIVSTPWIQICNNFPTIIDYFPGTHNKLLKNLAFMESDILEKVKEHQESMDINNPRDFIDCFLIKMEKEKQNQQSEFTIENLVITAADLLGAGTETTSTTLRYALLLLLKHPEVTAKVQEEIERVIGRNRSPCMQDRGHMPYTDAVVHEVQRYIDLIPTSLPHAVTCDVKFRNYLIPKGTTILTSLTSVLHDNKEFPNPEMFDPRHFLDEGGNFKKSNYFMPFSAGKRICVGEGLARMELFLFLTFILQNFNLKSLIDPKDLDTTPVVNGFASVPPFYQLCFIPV
# Chain of Alpha-galactosidase A (Homo sapiens) (P06280 whole entry, looked up): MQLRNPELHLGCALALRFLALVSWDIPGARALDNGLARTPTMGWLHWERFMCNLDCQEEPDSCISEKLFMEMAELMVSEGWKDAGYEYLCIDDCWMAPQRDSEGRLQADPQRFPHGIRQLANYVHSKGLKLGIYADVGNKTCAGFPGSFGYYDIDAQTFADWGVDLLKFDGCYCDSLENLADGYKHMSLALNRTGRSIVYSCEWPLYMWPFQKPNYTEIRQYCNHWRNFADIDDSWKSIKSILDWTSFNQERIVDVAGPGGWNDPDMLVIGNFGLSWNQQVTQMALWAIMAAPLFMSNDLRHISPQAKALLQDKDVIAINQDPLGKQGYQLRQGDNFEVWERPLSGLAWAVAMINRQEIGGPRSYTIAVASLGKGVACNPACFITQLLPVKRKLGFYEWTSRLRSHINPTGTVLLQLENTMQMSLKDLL
# Chain of Cytochrome P450 2C9 (Homo sapiens) (P11712 whole entry, looked up): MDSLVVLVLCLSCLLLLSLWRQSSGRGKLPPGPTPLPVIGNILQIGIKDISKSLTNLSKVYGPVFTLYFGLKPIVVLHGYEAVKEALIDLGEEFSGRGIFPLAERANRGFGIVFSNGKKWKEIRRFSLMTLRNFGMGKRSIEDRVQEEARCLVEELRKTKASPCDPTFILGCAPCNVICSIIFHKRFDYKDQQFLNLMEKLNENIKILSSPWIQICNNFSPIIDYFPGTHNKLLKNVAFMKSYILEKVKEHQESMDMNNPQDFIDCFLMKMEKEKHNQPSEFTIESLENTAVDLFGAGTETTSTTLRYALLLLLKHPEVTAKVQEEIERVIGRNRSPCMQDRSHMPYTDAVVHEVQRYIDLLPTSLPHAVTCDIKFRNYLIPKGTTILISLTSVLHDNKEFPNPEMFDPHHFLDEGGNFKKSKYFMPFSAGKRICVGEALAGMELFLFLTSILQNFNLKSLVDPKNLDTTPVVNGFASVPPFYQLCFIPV
# Chain of Pyruvate kinase PKM (Homo sapiens) (P14618 whole entry, looked up): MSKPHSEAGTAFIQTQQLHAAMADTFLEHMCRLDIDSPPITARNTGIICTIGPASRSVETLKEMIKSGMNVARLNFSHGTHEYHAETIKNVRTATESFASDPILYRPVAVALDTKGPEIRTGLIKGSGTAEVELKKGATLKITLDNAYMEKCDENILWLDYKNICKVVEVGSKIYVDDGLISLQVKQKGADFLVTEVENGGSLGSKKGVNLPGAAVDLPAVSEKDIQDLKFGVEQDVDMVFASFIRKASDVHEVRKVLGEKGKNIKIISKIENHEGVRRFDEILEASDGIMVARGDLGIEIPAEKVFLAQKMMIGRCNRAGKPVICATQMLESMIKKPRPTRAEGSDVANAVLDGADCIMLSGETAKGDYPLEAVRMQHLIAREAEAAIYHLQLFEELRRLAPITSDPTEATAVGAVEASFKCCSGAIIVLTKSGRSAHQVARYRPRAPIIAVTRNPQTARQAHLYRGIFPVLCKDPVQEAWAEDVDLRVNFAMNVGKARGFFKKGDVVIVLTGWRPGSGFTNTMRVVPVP
# Chain of Pyruvate kinase (Leishmania mexicana) (Q27686 2-499 E452W): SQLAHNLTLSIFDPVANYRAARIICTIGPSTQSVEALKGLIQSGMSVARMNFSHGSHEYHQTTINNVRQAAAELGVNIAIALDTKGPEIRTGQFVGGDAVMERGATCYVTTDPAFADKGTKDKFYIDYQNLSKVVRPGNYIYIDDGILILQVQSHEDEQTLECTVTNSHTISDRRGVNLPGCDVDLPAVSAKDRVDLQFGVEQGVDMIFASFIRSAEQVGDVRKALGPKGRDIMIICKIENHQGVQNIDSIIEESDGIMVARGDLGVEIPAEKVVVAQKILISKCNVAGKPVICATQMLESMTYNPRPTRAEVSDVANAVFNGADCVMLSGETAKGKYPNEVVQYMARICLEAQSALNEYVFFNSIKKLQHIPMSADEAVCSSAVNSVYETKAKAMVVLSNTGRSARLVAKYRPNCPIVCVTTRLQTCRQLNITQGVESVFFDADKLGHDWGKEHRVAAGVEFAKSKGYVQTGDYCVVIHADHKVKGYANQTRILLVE
structure (smiles),measurement,setting,value
O=C(c1cnccn1)N1CCC2(CCN(Cc3ccncc3)CC2)CC1,activation,[1],2.3%
CN(C)Cc1ccccc1-c1ccc2ncnc(NC3CC3)c2c1,Potency,[2],inactive
same,outcome,[3],inactive
O=C(Nc1ccccc1)N1CC[C@@]2(CCCN(C(=O)c3ccncc3)C2)C1,Potency,[4],inactive
Cc1cccc(CNc2ccnc(-c3cccc(NS(C)(=O)=O)c3)n2)c1,Potency,[2],inactive
same,outcome,[3],inactive
CN1CCN(c2nc(-c3cccc(NS(C)(=O)=O)c3)nc3ccccc23)CC1,Potency,[2],inactive
same,outcome,[3],inactive
COc1cccc(-c2nc(N3CCNCC3)c3ccccc3n2)c1,Potency,[2],inactive
same,outcome,[3],inactive
CN(C)C(=O)c1ccc(-c2ccc3ncnc(NCc4cccnc4)c3c2)cc1,Potency,[2],inactive
same,outcome,[3],inactive
CN1CCN(c2ccnc(-c3ccccc3C(F)(F)F)n2)CC1,Potency,[2],inactive
same,outcome,[3],inactive
COc1cccc(Cn2c(=O)cnc3cnc(N4CCN(C)CC4)nc32)c1,Potency,[4],inactive
COc1ccccc1CNc1ncncc1-c1ccc(N(C)C)cc1,Potency,[2],inactive
same,outcome,[3],inactive
COc1ccccc1CNc1ncnc2ccc(-c3ccc(N(C)C)cc3)cc12,Potency,[5],2 µM (active)
same,Potency,[4],inactive
same,outcome,[3],inactive
c1ccc2c(N3CCNCC3)nc(-c3ccoc3)nc2c1,Potency,[2],inactive
same,outcome,[3],inactive
CC[C@@]12CCCN3CCc4c(n(c5ccccc45)C(=O)C1)[C@H]32,Potency,[4],inactive
same,Potency,[6],20 nM (active) and 63.1 nM (active) and 251 nM (active)
same,Potency,[7],7.94 µM (active)
CN(C)C(=O)c1ccc(-c2nc(NCc3cccnc3)c3ccccc3n2)cc1,Potency,[4],inactive
same,Potency,[2],inactive
same,Potency,[1],3.16 µM (active)
same,outcome,[3],inactive
CN(C)Cc1ccccc1-c1cncnc1NCc1ccccc1,Potency,[2],inactive
same,outcome,[3],inactive
O=C(Nc1ccccc1)N1CCCC2(CCNCC2)C1,Potency,[4],inactive
C[C@@](N)(Cc1ccc(O)c(O)c1)C(=O)O,Potency,[4],inactive
same,Potency,[6],inactive
same,Potency,[7],inactive
same,Potency,[2],inactive
same,outcome,[3],inactive
same,outcome,[8],inactive
CCn1cc(C(=O)O)c(=O)c2cc(F)c(N3CCN[C@@H](C)C3)c(F)c21,Potency,[9],inactive
same,outcome,[10],inactive
O=C(O)CNC(=O)[C@@H](CS)Cc1ccccc1,Potency,[11],inactive
same,Potency,[12],inactive
same,outcome,[8],inactive
Cc1cccc(C)c1OC[C@H](C)N,Potency,[13],inactive
same,Potency,[5],inactive
same,Potency,[11],0.794 µM (active)
same,activation,[1],-2.33% and -23.1%
same,Potency,[9],inactive
CO/N=C(\C(=O)N[C@@H]1C(=O)N2C(C(=O)O)=C(COC(C)=O)CS[C@@H]12)c1csc(N)n1,Potency,[11],inactive
same,Potency,[7],inactive
same,Potency,[9],inactive
same,outcome,[14],inactive
same,Potency,[15],25.1 µM (active)
same,outcome,[10],inactive
same,outcome,[8],inactive
C[C@@H]1c2cccc(O)c2C(O)=C2C(=O)[C@@]3(O)C(O)=C(C(N)=O)C(=O)[C@@H](N(C)C)[C@@H]3[C@@H](O)[C@@H]21,Potency,[12],inactive
same,Potency,[9],inactive
COc1ccc(-c2nc3cnc(N4CCNCC4)nc3n(C3CC3)c2=O)cc1,Potency,[13],7.94 µM (active)
same,Potency,[4],inactive
same,Potency,[1],3.16 µM (active)

# Source: PubChem BioAssay (NCATS)
